Measurements from the supplement of paper PMC10849652.
The full data set covers some 8,800 targets. This sample favours those with a hit. About 0.5% of all pairs of compound and target were hits. A number with no mark means an inactive call.

Key:
Assay in all cases: log2 fold change, soluble protein after heating vs DMSO (PISA); higher = thermal stabilisation; K562 lysate, 10 uM; active = over 0.2 and 3.5 SD of the protein, either way, in both replicates (recomputed)
[1] = compound: C1=CC=C(C=C1)[C@H](COC2=CC3=C(C=C2)NC(=O)N3)NC(=O)C4=CC=CN(C4=O)CC5=CC(=C(C=C5)F)F
Procedure, shortened: (§1)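 The values are log-two fold changes in thermal stability compared with solvent controls and come from duplicates. They were obtained by TMTpro 16plex LC-MS/MS, with channel sums equalised, on the supernatant after 21,000xg for 90 min. That supernatant came from crude K562 extract at 1 mg/mL protein treated with 10 μM compound for 30 min, heated for 3 min across 48°C-58°C, pooled and brought to 0.5% NP-40 at 4°C.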

[2] = compound: CC1=C(SC2=C1C(=N[C@H](C3=NN=C(N32)C)CC(=O)N)C4=CC=C(C=C4)Cl)C
Procedure, shortened: as §1

[3] = compound: CC1=C2C(=CC=C1)N=C(N(C2=O)C3=CC=CC=C3C)CN4C=NC5=C(N=CN=C54)N
Procedure, shortened: as §1

[4] = compound: Cc1sc2c(c1C)C(c1ccc(Cl)cc1)=N[C@@H](CC(=O)OC(C)(C)C)c1nnc(C)n1-2
Procedure, shortened: as §1

[5] = compound: c1ccc([C@@H]2C[C@H]2NC2CCNCC2)cc1
Procedure, shortened: as §1

Chain of UniProt P18440 (P18440 whole entry, looked up): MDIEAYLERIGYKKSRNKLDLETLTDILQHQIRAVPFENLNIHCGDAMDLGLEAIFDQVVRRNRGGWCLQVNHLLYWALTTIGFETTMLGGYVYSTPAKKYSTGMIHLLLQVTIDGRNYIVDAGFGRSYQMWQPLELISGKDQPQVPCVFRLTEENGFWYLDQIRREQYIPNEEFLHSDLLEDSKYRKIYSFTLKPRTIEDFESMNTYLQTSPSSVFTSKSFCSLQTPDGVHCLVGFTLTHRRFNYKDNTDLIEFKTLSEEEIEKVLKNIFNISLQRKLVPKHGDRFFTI
Chain of UniProt Q99836 (Q99836 whole entry, looked up): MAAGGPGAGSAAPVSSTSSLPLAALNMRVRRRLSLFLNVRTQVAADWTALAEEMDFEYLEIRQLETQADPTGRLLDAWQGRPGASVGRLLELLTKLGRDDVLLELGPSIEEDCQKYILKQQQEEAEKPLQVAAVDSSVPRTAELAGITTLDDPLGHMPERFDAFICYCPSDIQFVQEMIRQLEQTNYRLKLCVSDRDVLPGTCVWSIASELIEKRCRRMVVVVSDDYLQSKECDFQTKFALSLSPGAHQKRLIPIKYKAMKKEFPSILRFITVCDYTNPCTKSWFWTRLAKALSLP
Chain of UniProt Q9Y217 (Q9Y217 whole entry, looked up): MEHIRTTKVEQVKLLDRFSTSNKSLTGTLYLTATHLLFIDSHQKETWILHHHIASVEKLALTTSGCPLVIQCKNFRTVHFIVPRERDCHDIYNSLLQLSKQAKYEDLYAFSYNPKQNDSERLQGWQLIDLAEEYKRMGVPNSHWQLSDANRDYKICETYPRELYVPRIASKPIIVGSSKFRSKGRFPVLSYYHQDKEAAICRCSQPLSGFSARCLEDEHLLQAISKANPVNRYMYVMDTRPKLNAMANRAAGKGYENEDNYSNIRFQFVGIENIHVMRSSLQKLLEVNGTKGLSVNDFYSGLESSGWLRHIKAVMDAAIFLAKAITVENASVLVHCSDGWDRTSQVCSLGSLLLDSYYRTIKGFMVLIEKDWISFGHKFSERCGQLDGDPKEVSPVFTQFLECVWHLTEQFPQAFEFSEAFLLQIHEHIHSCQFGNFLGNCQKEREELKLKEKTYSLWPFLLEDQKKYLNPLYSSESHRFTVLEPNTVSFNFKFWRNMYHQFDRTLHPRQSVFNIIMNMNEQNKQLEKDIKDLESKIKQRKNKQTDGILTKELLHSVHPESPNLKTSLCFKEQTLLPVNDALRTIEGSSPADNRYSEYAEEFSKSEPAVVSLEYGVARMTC
Chain of UniProt P04181 (P04181 whole entry, looked up): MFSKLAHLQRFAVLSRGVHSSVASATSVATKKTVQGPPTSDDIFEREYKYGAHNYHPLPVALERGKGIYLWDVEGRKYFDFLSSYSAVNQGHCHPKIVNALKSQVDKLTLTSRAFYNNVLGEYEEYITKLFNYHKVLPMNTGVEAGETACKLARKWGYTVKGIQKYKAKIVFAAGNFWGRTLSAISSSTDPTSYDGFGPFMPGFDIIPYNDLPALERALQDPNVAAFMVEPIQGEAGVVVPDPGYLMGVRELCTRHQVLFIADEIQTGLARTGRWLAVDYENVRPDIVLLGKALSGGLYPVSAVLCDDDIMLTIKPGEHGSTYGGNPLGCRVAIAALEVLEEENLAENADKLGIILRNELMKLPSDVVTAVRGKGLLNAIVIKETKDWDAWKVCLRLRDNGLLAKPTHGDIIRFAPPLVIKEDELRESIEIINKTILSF
Chain of UniProt O76041 (O76041 whole entry, looked up): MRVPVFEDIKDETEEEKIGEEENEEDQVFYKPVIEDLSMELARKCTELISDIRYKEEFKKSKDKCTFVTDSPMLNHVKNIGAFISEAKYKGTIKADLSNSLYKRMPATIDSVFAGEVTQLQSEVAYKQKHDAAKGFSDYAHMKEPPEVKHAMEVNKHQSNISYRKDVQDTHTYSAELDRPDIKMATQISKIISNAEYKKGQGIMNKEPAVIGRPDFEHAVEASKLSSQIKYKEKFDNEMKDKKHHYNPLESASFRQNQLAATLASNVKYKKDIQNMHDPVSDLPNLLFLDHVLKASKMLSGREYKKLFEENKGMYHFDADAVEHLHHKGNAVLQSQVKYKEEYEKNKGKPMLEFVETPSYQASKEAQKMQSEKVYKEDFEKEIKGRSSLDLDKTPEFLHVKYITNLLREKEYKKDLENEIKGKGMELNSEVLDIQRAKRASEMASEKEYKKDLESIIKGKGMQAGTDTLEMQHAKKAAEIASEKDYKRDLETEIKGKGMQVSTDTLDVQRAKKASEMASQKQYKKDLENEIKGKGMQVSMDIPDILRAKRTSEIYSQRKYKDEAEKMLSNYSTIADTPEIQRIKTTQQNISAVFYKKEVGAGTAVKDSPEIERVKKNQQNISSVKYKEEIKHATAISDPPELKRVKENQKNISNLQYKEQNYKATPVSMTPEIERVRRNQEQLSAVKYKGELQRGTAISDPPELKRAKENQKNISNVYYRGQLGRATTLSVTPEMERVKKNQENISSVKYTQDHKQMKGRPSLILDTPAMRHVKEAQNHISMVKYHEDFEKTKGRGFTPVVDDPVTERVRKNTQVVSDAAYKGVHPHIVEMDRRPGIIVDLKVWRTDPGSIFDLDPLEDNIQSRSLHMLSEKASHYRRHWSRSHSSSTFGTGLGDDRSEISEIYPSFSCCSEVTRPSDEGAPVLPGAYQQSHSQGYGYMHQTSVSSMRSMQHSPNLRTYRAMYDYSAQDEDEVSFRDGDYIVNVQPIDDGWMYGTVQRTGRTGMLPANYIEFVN
Chain of UniProt P20585 (P20585 whole entry, looked up): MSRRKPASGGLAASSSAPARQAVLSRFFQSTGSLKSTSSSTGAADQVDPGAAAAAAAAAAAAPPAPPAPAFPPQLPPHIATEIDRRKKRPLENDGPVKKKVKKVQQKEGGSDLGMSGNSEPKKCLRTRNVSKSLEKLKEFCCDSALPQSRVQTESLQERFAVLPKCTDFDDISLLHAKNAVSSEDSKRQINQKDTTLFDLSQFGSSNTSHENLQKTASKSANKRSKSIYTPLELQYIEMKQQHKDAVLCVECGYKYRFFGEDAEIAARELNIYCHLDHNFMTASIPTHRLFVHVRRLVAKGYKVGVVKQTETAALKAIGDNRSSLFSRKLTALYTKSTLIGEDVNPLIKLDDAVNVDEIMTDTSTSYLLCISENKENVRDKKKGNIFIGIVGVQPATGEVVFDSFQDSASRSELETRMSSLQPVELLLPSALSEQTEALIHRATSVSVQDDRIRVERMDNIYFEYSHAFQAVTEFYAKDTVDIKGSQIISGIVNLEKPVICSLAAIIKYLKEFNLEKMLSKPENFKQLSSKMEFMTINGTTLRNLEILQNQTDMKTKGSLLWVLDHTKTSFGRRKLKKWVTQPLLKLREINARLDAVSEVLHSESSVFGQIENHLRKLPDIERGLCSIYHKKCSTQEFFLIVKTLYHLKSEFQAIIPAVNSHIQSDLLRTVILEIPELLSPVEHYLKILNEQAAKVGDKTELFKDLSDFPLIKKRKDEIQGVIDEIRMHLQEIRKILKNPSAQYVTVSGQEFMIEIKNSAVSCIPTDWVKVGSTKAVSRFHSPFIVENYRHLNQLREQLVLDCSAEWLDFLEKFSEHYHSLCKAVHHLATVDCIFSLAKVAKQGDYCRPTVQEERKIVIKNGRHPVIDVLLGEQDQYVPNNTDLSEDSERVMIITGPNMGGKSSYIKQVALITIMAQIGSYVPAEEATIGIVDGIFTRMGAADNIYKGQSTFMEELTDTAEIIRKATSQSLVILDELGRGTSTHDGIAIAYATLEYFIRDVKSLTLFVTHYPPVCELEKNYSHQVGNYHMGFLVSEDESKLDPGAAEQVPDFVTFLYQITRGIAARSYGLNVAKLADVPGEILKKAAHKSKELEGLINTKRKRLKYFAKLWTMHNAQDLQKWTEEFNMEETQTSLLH
Chain of UniProt Q99417 (Q99417 whole entry, looked up): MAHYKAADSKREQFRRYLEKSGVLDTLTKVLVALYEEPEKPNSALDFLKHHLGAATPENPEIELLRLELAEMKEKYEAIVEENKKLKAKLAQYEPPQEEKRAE
Chain of UniProt O15294 (O15294 whole entry, looked up): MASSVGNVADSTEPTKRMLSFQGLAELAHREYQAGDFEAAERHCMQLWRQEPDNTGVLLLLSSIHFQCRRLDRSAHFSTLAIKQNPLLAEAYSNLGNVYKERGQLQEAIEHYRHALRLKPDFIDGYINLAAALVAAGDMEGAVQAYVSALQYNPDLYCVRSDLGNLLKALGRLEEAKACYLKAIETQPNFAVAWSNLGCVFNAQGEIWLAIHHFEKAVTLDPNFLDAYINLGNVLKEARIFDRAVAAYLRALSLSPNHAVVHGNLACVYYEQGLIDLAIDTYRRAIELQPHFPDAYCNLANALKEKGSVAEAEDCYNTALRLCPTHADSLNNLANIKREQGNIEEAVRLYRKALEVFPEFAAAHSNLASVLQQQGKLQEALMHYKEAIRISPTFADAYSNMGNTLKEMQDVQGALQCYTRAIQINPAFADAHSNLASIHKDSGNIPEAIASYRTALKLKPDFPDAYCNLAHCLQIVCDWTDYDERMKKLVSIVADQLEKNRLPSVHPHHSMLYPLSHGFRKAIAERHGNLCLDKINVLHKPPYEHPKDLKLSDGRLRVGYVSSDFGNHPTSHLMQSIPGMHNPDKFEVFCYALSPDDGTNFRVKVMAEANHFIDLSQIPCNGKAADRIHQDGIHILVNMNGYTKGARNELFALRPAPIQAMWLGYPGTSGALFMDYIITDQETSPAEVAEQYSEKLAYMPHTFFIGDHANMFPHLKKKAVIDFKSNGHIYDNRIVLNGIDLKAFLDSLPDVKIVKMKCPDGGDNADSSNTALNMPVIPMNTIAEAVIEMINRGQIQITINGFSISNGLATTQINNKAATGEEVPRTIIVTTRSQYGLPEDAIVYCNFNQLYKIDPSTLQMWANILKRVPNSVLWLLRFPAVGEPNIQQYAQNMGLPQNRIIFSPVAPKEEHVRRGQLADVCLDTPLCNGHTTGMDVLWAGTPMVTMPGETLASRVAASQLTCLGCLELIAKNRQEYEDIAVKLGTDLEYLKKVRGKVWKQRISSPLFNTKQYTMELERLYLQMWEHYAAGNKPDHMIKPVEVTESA

| Target | log2 fold change [1] | log2 fold change [2] | log2 fold change [3] | log2 fold change [4] | log2 fold change [5] |
| --- | --- | --- | --- | --- | --- |
| NCOR1 (UniProt O75376) | -0.009 | 0.002 | 0.035 | 0.015 | 0.001 |
| NCKAP1L (UniProt P55160) | -0.002 | 0.021 | -0.106 | -0.061 | 0.005 |
| NMT1 (UniProt P30419) | 0.004 | 0.002 | -0.002 | 0.011 | 0.004 |
| MYH6 (UniProt P13533) | -0.552 | 0.239 | – | – | – |
| NAA16 (UniProt Q6N069) | 0.027 | 0.01 | 0.168 | 0.065 | – |
| MT-ND1 (UniProt P03886) | -0.057 | -0.098 | -0.055 | -0.077 | -0.039 |
| NSL1 (UniProt Q96IY1) | 0.028 | 0.012 | -0.001 | 0.053 | -0.014 |
| MSH3 (UniProt P20585) | 0.018 | 0.014 | 0.039 | -0.008 | 0.04 |
| MYO1C (UniProt O00159) | -0.025 | -0.038 | -0.051 | -0.025 | 0.033 |
| NFATC1 (UniProt O95644) | -0.006 | 0.047 | -0.017 | 0.003 | -0.127 |
| PANK1 (UniProt Q8TE04) | -0.071 | -0.056 | 0.178 | -0.077 | 0.076 |
| NPTN (UniProt Q9Y639) | 0.026 | -0.045 | -0.038 | -0.018 | -0.006 |
| MRPL53 (UniProt Q96EL3) | -0.056 | -0.102 | 0.079 | -0.026 | -0.093 |
| OCRL (UniProt Q01968) | 0.018 | 0.056 | 0.003 | 0.013 | -0.017 |
| OGT (UniProt O15294) | 0.029 | 0.012 | 0.016 | 0.067 | 0.039 |
| NCOR2 (UniProt C9J0Q5) | 0.045 | 0.033 | -0.031 | 0.048 | -0.006 |
| NQO1 (UniProt P15559) | 0.433 (active) | 0.025 | 0.223 | -0.008 | -0.016 |
| MYH11 isoform 2 (UniProt P35749) | 0.037 | -0.021 | 0.004 | -0.065 | 0.025 |
| NIPBL (UniProt Q6KC79) | 0.003 | -0.055 | -0.001 | -0.014 | -0.01 |
| NDC1 (UniProt Q9BTX1) | 0.001 | -0.055 | 0.003 | 0.02 | -0.172 |
| NTPCR (UniProt Q9BSD7) | -0.015 | 0.067 | -0.015 | 0.034 | 0.029 |
| NIFK (UniProt Q9BYG3) | 0.065 | 0.07 | 0.015 | 0.056 | 0.047 |
| NSUN2 (UniProt Q08J23) | -0.016 | 0.011 | -0.009 | 0.021 | 0.019 |
| PAK1 (UniProt Q13153) | 0.029 | -0.009 | -0.011 | 0.015 | -0.126 |
| NPLOC4 isoform 2 (UniProt Q8TAT6) | 0.035 | 0.017 | 0.025 | -0.012 | -0.064 |
| MYOM1 (UniProt P52179) | -0.012 | 0.088 | -0.111 | -0.135 | -0.079 |
| NEBL isoform 2 (UniProt O76041) | -0.025 | -0.102 | 0.018 | -0.07 | -0.094 |

| Target | log2 fold change [1] | log2 fold change [2] | log2 fold change [3] | log2 fold change [4] | log2 fold change [5] |
| --- | --- | --- | --- | --- | --- |
| MRPS18A isoform 2 (UniProt Q9NVS2) | 0.005 | -0.101 | 0.054 | 0.066 | 0.2 |
| MTMR6 (UniProt Q9Y217) | 0.015 | 0.01 | 0.006 | -0.065 | 0.062 |
| NR2C2 isoform 2 (UniProt P49116) | -0.078 | -0.08 | -0.04 | 0.243 | 0.047 |
| NAT1 (UniProt P18440) | 0.049 | -0.021 | 0.012 | 0.015 | 0.011 |
| N6AMT1 (UniProt Q9Y5N5) | -0.046 | -0.086 | -0.046 | -0.011 | 0.052 |
| OAT (UniProt P04181) | 0.029 | 0.031 | 0.038 | 0.034 | -0.018 |
| NT5DC2 isoform 2 (UniProt Q9H857) | 0.021 | -0.026 | 0.009 | 0.051 | -0.022 |
| MYCBP (UniProt Q99417) | 0.043 | -0.087 | -0.013 | -0.022 | -0.27 |
| MTA2 (UniProt O94776) | 0 | 0.015 | -0.004 | 0.015 | 0.031 |
| OSBP (UniProt P22059) | 0.007 | 0.048 | 0.036 | -0.009 | 0.039 |
| MRPS12 (UniProt O15235) | 0 | 0.019 | 0.053 | 0.039 | 0.026 |
| OTUD7B (UniProt Q6GQQ9) | -0.004 | 0 | -0.001 | -0.02 | 0.035 |
| MTHFD1L (UniProt B7ZM99) | -0.039 | 0.025 | 0.06 | 0.025 | 0.049 |
| MSI2 (UniProt Q96DH6) | -0.007 | -0.007 | -0.001 | 0.048 | 0.071 |
| MVB12A (UniProt Q96EY5) | 0.006 | 0.032 | 0.017 | 0.032 | 0.059 |
| NCAPG2 (UniProt Q86XI2) | -0.074 | -0.04 | 0.019 | 0.025 | 0.001 |
| MYD88 isoform 6 (UniProt Q99836) | 0.019 | -0.021 | 0.026 | -0.008 | 0.013 |
| NUMB (UniProt P49757) | 0.001 | 0.034 | 0.009 | 0.004 | -0.032 |
| NFKBIB (UniProt Q15653) | 0.068 | 0 | 0.014 | 0.055 | -0.185 |
| NCAPG (UniProt Q9BPX3) | -0.031 | 0.013 | -0.007 | 0.013 | 0.03 |
| MSH6 (UniProt P52701) | -0.021 | 0.01 | 0.034 | 0.006 | 0.014 |
| PAK4 (UniProt O96013) | -0.06 | -0.03 | -0.018 | -0.021 | -0.14 |
| NUF2 (UniProt Q9BZD4) | -0.03 | 0.008 | 0.018 | 0.007 | 0.016 |
| MTA1 (UniProt Q13330) | 0.005 | -0.01 | 0.01 | 0.055 | 0.012 |
| NDUFA4 (UniProt O00483) | -0.019 | -0.048 | -0.063 | 0.035 | 0.287 |
| ORC2 (UniProt Q13416) | -0.052 | -0.011 | -0.012 | 0.025 | 0.044 |
| MYO1D (UniProt O94832) | -0.006 | 0.002 | 0.015 | -0.006 | 0.02 |
